Source: PubChem BioAssay (NCI)
This is part of a sample that, as a whole, favours compounds with a hit. Of some 83,000 tested, about 20% had one in any assay.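 Step 1: grow cells in 96-well plates. Step 2: add test compound at a single concentration. Step 3: incubate 48 h. Step 4: record percent growth.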 A number with no mark means an inactive call. Active and inactive are the calls of the source. How the source made its calls: active means growth percent below 10; inactive means the rest.

Legend:
Experiment in all cases: NCI-60 one-dose screen, 48 h (100 = growth as untreated, 0 = no growth, -100 = all killed)
Conditions in all cases: 10 µM unless noted
[1] = test system: EKVX NSCLC
[2] = test system: SN12C renal
[3] = test system: UO-31 renal
[4] = test system: ACHN renal
[5] = test system: CAKI-1 renal
[6] = test system: A498 renal
[7] = test system: CCRF-CEM leukemia
[8] = test system: MOLT-4 leukemia
[9] = test system: SR leukemia
[10] = test system: RPMI-8226 leukemia
[11] = test system: OVCAR-8 ovarian
[12] = test system: OVCAR-5 ovarian
[13] = test system: OVCAR-4 ovarian
[14] = test system: SK-OV-3 ovarian
[15] = test system: IGROV1 ovarian
[16] = test system: OVCAR-3 ovarian
[17] = test system: HS 578T breast
[18] = test system: NCI/ADR-RES ovarian
[19] = test system: T-47D breast

`NS(=O)(=O)c1cccc(Nc2nc(SCC(=O)c3ccc(Cl)cc3)nc3ccccc23)c1` was tested, and the growth [1] was 77.4%, the growth [2] was 63.4% and the growth [3] was 84.2%. The growth [4] was 77.6%, the growth [5] was 62.3% and the growth [6] was 85.2%. The growth [7] was 85.7%, the growth [8] was 82.8% and the growth [9] was 59.2%. The growth [10] was 65.4%, the growth [11] was 39.9% and the growth [12] was 116%. For the same compound, the growth [13] was 22.5%, the growth [14] was 103% and the growth [15] was 76.3%. The growth [16] was 85.8%, the growth [17] was 43.5% and the growth [18] was 91.1%. It also gave a growth [19] of 63.3%.

In the case of `CCC/C=C/C=C/C(=O)N[C@@H](Cc1cc(F)cc(F)c1)C(=O)N[C@@H]1C(=O)N2CCC[C@H]2C(=O)N2CCCC[C@H]2C(=O)N[C@@H](C)C(=O)N2C[C@H](C)C[C@H]2C(=O)O[C@H]1C`, the growth [1] is reported as 32.1%, the growth [2] is reported as 20.3% and the growth [3] is reported as 29.7%. The growth [4] was 23.1%, the growth [5] was 11.5% and the growth [6] was 3.26% (active). For the same compound, the growth [7] was 28.9%, the growth [8] was 34.7% and the growth [9] was 27.1%. The growth [10] was -0.71% (active), the growth [11] was 18.4% and the growth [12] was 24.6%. For the same compound, the growth [13] was 22.3%, the growth [14] was 30% and the growth [15] was 40.8%. For the same compound, the growth [16] was 19.1%, the growth [17] was 31% and the growth [18] was 20.8%. It also gave a growth [19] of 15.9%.

With `OC1CCN(CCCOc2c3ccccc3nc3c2oc2ccc(Cl)cc23)CC1` the growth [1] was 14.8%, the growth [2] was 18.8% and the growth [3] was 12.8%. The growth [4] was 5.57% (active), the growth [5] was 12.8% and the growth [6] was -8.33% (active). The growth [7] was 19.2%, the growth [8] was 9.39% (active) and the growth [9] was 8.25% (active). For the same compound, the growth [10] was -3.88% (active), the growth [11] was 18.7% and the growth [12] was 21.2%. For the same compound, the growth [13] was 19.1%, the growth [14] was 45.6% and the growth [15] was 1.4% (active). It also gave a growth [16] of 27.7%, a growth [17] of 32% and a growth [18] of 21.5%. The growth [19] was 35.9%.

For `C#C[C@]1(O)CC[C@H]2[C@@H]3CC=C4c5sc(-c6ccc(F)cn6)nc5CC[C@]4(C)[C@H]3CC[C@@]21C`, the growth [1] was 25.4%, the growth [2] was 58.7% and the growth [3] was 52.7%. The growth [4] was 47.2%, the growth [5] was 20.6% and the growth [6] was -24.7% (active). For the same compound, the growth [7] was 8.87% (active), the growth [8] was -7.92% (active) and the growth [9] was -2.25% (active). The growth [10] was -26% (active), the growth [11] was 42.8% and the growth [12] was 59.9%. The growth [13] was 57.8%, the growth [14] was 21.2% and the growth [15] was 49.8%. The growth [16] was 56.2%, the growth [17] was -16.2% (active) and the growth [18] was 44.8%. For the same compound, the growth [19] was 39.9%.

`COc1cc(OC)c(C2C(Cl)C(=O)N2Nc2ncnc3ccccc23)cc1OC` (centres undefined) was tested, and the growth [1] was 95.3%, the growth [2] was 98.3% and the growth [3] was 78.8%. For the same compound, the growth [4] was 90.5%, the growth [5] was 91.8% and the growth [6] was 97.2%. The growth [7] was 102%, the growth [8] was 105% and the growth [9] was 104%. For the same compound, the growth [10] was 106%, the growth [11] was 104% and the growth [12] was 105%. It also gave a growth [13] of 104%, a growth [14] of 113% and a growth [15] of 83.5%. The growth [16] was 116%, the growth [17] was 107% and the growth [18] was 105%. For the same compound, the growth [19] was 96.1%.

With `COc1cc(OC)c(C2SCC(=O)N2Nc2ncnc3ccccc23)cc1OC` (centres undefined) the growth [1] was 100%, the growth [2] was 103% and the growth [3] was 89.7%. It also gave a growth [4] of 106%, a growth [5] of 94% and a growth [6] of 81.8%. It also gave a growth [7] of 107%, a growth [8] of 105% and a growth [9] of 104%. The growth [10] was 115%, the growth [11] was 106% and the growth [12] was 109%. It also gave a growth [13] of 103%, a growth [14] of 127% and a growth [15] of 106%. The growth [17] was 112%, the growth [18] was 104% and the growth [19] was 106%.

Work on `Cc1cccc2sc(/N=C(\N)C(Cl)(Cl)Cl)nc12` yielded a growth [1] of 71%, a growth [2] of 110% and a growth [3] of 90.5%. For the same compound, the growth [4] was 98.4%, the growth [5] was 85.3% and the growth [6] was 92.7%. It also gave a growth [7] of 107%, a growth [8] of 103% and a growth [9] of 100%. For the same compound, the growth [10] was 105%, the growth [11] was 102% and the growth [12] was 119%. For the same compound, the growth [13] was 97.4%, the growth [14] was 101% and the growth [15] was 98.3%. For the same compound, the growth [16] was 115%, the growth [17] was 97.1% and the growth [18] was 108%. The growth [19] was 74.8%.

`c1ccc2c(NCCCn3ccnc3)c3oc4ccccc4c3nc2c1` was tested, and the growth [1] was 3.11% (active), the growth [2] was -10.8% (active) and the growth [3] was 0.573% (active). For the same compound, the growth [4] was -7.51% (active), the growth [5] was -8.49% (active) and the growth [6] was -18.2% (active). For the same compound, the growth [7] was 15%, the growth [8] was -3.87% (active) and the growth [9] was -2.89% (active). The growth [10] was -25.4% (active), the growth [11] was -16.9% (active) and the growth [12] was 1.5% (active). The growth [13] was -10.6% (active), the growth [14] was 16.5% and the growth [15] was -6.93% (active). For the same compound, the growth [17] was 19.7%, the growth [18] was 2.5% (active) and the growth [19] was 17%.

With `Cc1[nH]nc2ncc(C#Cc3cncc(C(=O)Nc4ccc(CN5CCN(C)CC5)c(C(F)(F)F)c4)c3)cc12` the growth [1] was 54.9%, the growth [2] was 7.71% (active) and the growth [3] was -6.87% (active). The growth [4] was 4.36% (active), the growth [5] was -27.9% (active) and the growth [6] was -17.7% (active). The growth [7] was 20.9%, the growth [8] was 20.4% and the growth [9] was 19.6%. The growth [10] was 29.9%, the growth [11] was 37.8% and the growth [12] was 20.5%. For the same compound, the growth [13] was 50.7%, the growth [14] was 0.879% (active) and the growth [15] was 1.84% (active). For the same compound, the growth [16] was 37.8%, the growth [17] was 9.15% (active) and the growth [18] was 78%. It also gave a growth [19] of 32.6%.
